ELG1 genotoxic: genotoxicity induction in ELG1-luciferase HEK293T cells. 330,000 compounds, 1.3% hits. Potency, µM (highest dose often 46 µM), without a hit: at the top dose activity change, positive = activation, most hits filed as activators. HEK293T ELG1-luciferase reporter, luminescence, 16 h; note: % of control where 0% means no effect; nearly all actives have a fitted effect of over 60% in size
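Reporter readout depends on ELG1 protein level, which increases with genetic stress. After 16 hr compound exposure at 37 °C, luciferase activity was quantified using ONE-Glo.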
Rab9 prom act: activators of Rab9 promoter; Potency, µM (doses to about 9.22 µM), without a hit: top-dose activation, negative = inhibition, hits mostly activators; Huh7 Rab9 promoter-luciferase reporter, luminescence, 24 h; AID 485297; 320,000 compounds, 2.8% hits; note: % of control where 0% means no effect; nearly all actives have a fitted effect of over 60% in size
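Huh7 reporter line, Rab9 promoter upstream of luciferase. Compound exposure 24 h at 37 °C in reduced-serum medium with 10% FBS. Read-out: luminescence.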
FLuc modulator: inhibits or activates purified firefly luciferase, miR-21 counter-screen. purified FLuc, Km substrates, luminescence inhibition. Potency, µM (titrated, usually from 57.5 µM), inactives show at the top dose activity change, negative = inhibition, actives largely listed as inhibitors. 360,000 compounds, 6.9% hits. AID 588342;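 note: plate controls were vehicle for no effect and reference inhibitor for full effect; nearly all actives have a fitted effect of over 55% in size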
Target sequence (P08659 whole entry, looked up): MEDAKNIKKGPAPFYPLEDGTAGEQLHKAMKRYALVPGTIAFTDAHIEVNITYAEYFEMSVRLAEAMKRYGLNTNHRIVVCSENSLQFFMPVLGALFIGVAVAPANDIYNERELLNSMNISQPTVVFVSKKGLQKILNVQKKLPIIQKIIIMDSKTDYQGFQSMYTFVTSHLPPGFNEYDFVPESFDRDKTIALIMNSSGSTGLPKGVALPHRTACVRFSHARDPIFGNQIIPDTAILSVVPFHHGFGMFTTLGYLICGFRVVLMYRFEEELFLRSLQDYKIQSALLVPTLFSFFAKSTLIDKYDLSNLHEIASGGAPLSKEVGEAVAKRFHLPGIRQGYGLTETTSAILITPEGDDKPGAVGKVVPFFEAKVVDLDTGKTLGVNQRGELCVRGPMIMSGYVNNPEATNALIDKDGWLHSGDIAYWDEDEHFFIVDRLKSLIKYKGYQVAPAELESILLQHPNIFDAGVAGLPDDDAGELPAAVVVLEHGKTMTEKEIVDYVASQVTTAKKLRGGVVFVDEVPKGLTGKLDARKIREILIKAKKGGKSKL
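Purified P. pyralis luciferase (10nM final) with 10uM D-luciferin and 10uM ATP (Km levels) in 50mM Tris acetate pH 7.5, 10mM Mg acetate, 0.01% Tween-20, 0.05% BSA; qHTS 6-point titration, ~60 µM downward; luminescence read.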
SMN2 splice up: enhancers of SMN2 splice variant expression; 210,000 compounds, 2.8% hits; HEK293 SMN2-luciferase splicing reporter, luminescence, 30-36 h; Potency, µM (series often up to 46.1 µM), for inactives: top-dose activity change, positive = activation, actives largely listed as activators; note: % of control where 0% means no effect; nearly all actives have a fitted effect of over 55% in size
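HEK293 cells carry an SMN2 […]–luciferase reporter in which exon 7 inclusion puts luciferase in frame. Cells were plated 10-12 h before compound addition, then incubated 30-36 h at 37C. ONE-Glo luminescence was read; sodium butyrate at 4.5 mM final served as control.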
NPC1 promoter act: activators of NPC1 promoter | 320,000 compounds, 2.4% hits | Huh7 NPC1 promoter luciferase reporter, 24 h | AID 485313 | Potency, µM (series often up to 9.22 µM), for inactives: at the top dose activation, actives largely listed as activators; note: % of control where 0% means no effect; nearly all actives have a fitted effect of over 60% in size
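Readout is luciferase luminescence, reflecting NPC1 promoter activation in stably transfected Huh7 cells after 24 h compound exposure at 37 °C in reduced-serum medium with 10% FBS.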
* marks the source's active call; other numbers are inactive results; [ ] = dose if it differs, or a comment. Hits are enriched below; roughly 7.5% of the tested compounds scored in any of these assays. Calls come from the whole dose curve; as a rule, active = well fitted curve in the direction sought with a large enough effect; inconclusive = small, poorly fitted or top-dose-only effect, or another doubt; inactive = no such curve, though single readings can be large; an effect the other way counts as inactive or inconclusive. Potency is the fitted concentration of half-maximal effect.

NS(=O)(=O)c1ccc(NC(=S)N2CCN(C(=O)C3CCCO3)CC2)cc1 (configuration not stated) was read as ELG1 genotoxic -13%, Rab9 prom act 0%, FLuc modulator 4.8µM* and NPC1 promoter act 16%.
For N#C/C(N)=C(/C#N)N=Cc1cccc(Cl)c1 the results were ELG1 genotoxic 1%, Rab9 prom act -2%, FLuc modulator -11% and NPC1 promoter act -11%.
`COc1ccc(CCNS(=O)(=O)c2ccc(N3CCCCS3(=O)=O)cc2)cc1` gave FLuc modulator 3%.
Screening CCOc1ccc(-c2nnc(N(CC)C(=O)C3CCC3)s2)cc1 returned ELG1 genotoxic inconclusive, Rab9 prom act 5%, FLuc modulator 7.6µM*, SMN2 splice up 15% and NPC1 promoter act 2%.
`CNC(=O)c1nnsc1S(=O)(=O)c1ccc(Cl)cc1` gave ELG1 genotoxic 3%, Rab9 prom act -36%, FLuc modulator -13%, SMN2 splice up -105% and NPC1 promoter act -42%.
For C=CCOc1c(Br)cc(/C=C2/NC(=S)N(C(C)=O)C2=O)cc1OC the results were ELG1 genotoxic 23%, Rab9 prom act -3%, FLuc modulator 1.5µM*, SMN2 splice up 9% and NPC1 promoter act 0%.
COc1ccc(N2C(=O)C3C4C=CC(C4)C3C2=O)c([N+](=O)[O-])c1 (configuration not stated) was read as ELG1 genotoxic 0%, Rab9 prom act 1%, FLuc modulator -6%, SMN2 splice up -8% and NPC1 promoter act -2%.
`c1ccc(CSCc2nc3ccccc3[nH]2)cc1` gave ELG1 genotoxic inconclusive, Rab9 prom act 2.5µM*, FLuc modulator 19µM*, SMN2 splice up inconclusive and NPC1 promoter act inconclusive.
For Cc1ccc2oc(Nc3nc(C)cc(C)n3)nc2c1 the results were ELG1 genotoxic 9%, Rab9 prom act 3.2µM*, FLuc modulator inconclusive, SMN2 splice up 4% and NPC1 promoter act inconclusive.
`Cc1ccc(SCCC(=O)Nc2ccccc2C(=O)NC2CCCCC2)cc1` gave ELG1 genotoxic 2%, Rab9 prom act -8%, FLuc modulator 7%, SMN2 splice up 8% and NPC1 promoter act -4%.
CCCCCC(=O)Nc1ccc(-c2csc(C)n2)cc1 was read as ELG1 genotoxic 3%, Rab9 prom act inconclusive, FLuc modulator 15µM*, SMN2 splice up inconclusive and NPC1 promoter act 20%.
Screening COc1cccc(-c2csc3nnc(SCC(=O)NCc4cccs4)n23)c1 returned ELG1 genotoxic 12%, Rab9 prom act 10%, FLuc modulator 0% and NPC1 promoter act -1%.
For Oc1cc(O)cc(/C=C/c2ccc(O)c(O)c2)c1 the results were ELG1 genotoxic 5.2µM*, Rab9 prom act -34%[46.1 µM], FLuc modulator 9.5µM*, SMN2 splice up 32µM* and NPC1 promoter act inconclusive.
`CCc1c(C)sc(NC(=O)Cn2nc(C(F)(F)F)c3c2CCCC3)c1C#N` gave ELG1 genotoxic 6%, Rab9 prom act -4%, FLuc modulator -1%, SMN2 splice up -42% and NPC1 promoter act 0%.
Cc1cccc(NC(=O)Nc2cc(C)cc(C)n2)c1 was read as ELG1 genotoxic inconclusive, Rab9 prom act 1.3µM*, FLuc modulator 1.5µM*, SMN2 splice up 5µM* and NPC1 promoter act 2.2µM*.
Cc1cccc(NC(=S)NC(=O)/C=C/c2ccco2)c1 was read as ELG1 genotoxic inconclusive, Rab9 prom act -10%, FLuc modulator inconclusive, SMN2 splice up 7% and NPC1 promoter act -29%.
`CC1CN(CCCCSc2ccccc2)CC(C)O1` (configuration not stated) gave ELG1 genotoxic -2%, Rab9 prom act -1%, FLuc modulator 0% and NPC1 promoter act -3%.
`O=c1c2c3c(sc2ncn1/N=C/c1cccnc1)CCCC3` gave ELG1 genotoxic 10%, Rab9 prom act 22%, FLuc modulator 15µM*, SMN2 splice up 8% and NPC1 promoter act -1%.
`Cn1nnnc1SCC(=O)Nc1ccccn1` gave ELG1 genotoxic -3%, Rab9 prom act -1%, FLuc modulator 0%, SMN2 splice up 8% and NPC1 promoter act -3%.
Screening COc1cc(/C=C2/SC(=S)N(CC(=O)O)C2=O)ccc1OC(=O)c1ccco1 returned ELG1 genotoxic -4%, Rab9 prom act 0%, FLuc modulator 7.6µM* and NPC1 promoter act -5%.
CCOC(=O)c1c(CN2CCOCC2)oc2ccc(OC)cc12 was read as ELG1 genotoxic 0%, Rab9 prom act 3%, FLuc modulator 6%, SMN2 splice up -4% and NPC1 promoter act 0%.
For CC(C)c1ccc(NC(=O)CCN2C(=O)[C@@H]3Cc4ccccc4CN3C2=O)cc1 the results were ELG1 genotoxic 0%, Rab9 prom act -4%, FLuc modulator 2% and NPC1 promoter act -1%.
CC(=O)NC12CC3CC(C1)CC(C(=O)N1CCN(S(=O)(=O)c4cccc(F)c4)CC1)(C3)C2 was read as ELG1 genotoxic -2%, Rab9 prom act 4%, FLuc modulator 5% and NPC1 promoter act -5%.
For COc1ccc(-c2cc(C(=O)N3CCCCCC3)no2)cc1 the results were ELG1 genotoxic 4.6µM*, Rab9 prom act 0.45µM*, FLuc modulator 1.9µM* and NPC1 promoter act 0.4µM*.
For Cc1nc(SCC(=O)Nc2nc3ccccc3s2)c(C#N)c(C)c1C the results were ELG1 genotoxic -12%, Rab9 prom act -48%, FLuc modulator 2.1µM*, SMN2 splice up -102% and NPC1 promoter act -26%.
CCCCCCn1c(/C=C/c2ccccc2)nc2ccccc21 was read as FLuc modulator 3µM* and SMN2 splice up -82%.
Screening CCN(CC1CCCO1)C(=O)c1cc(COc2ccc(OC)cc2Cl)on1 (configuration not stated) returned ELG1 genotoxic 7%, Rab9 prom act 20%, FLuc modulator inconclusive and NPC1 promoter act 22%.
For O=c1nc(N/N=C/c2c[nH]c3ccccc23)cn[nH]1 the results were ELG1 genotoxic 10µM*, Rab9 prom act 2µM*, FLuc modulator 12µM* and NPC1 promoter act 2.5µM*.
CCCn1c(=O)n(-c2cc(Cl)c(OC)cc2OC)c(=O)c2c3c(sc21)CN(C(C)=O)CC3 was read as FLuc modulator 4% and SMN2 splice up 18%.
`CCn1c(/C=C/c2ccccc2)nc2ccccc2c1=O` gave ELG1 genotoxic -7%, Rab9 prom act 0%, FLuc modulator -17% and NPC1 promoter act -1%.
For Cc1ccc(-c2c(C)sc3nc(CN4CCN(CC(=O)NC5CC5)CC4)[nH]c(=O)c23)cc1 the results were ELG1 genotoxic 1%, Rab9 prom act -1% and NPC1 promoter act 1%.
Cc1cccc(NC(=O)Cn2nnc3ccccc32)c1 was read as ELG1 genotoxic inconclusive, Rab9 prom act 2.8µM*, FLuc modulator inconclusive, SMN2 splice up 2% and NPC1 promoter act 2.8µM*.
CCOC(=O)c1ccc(OCC(=O)c2ccc(O)cc2O)cc1 was read as ELG1 genotoxic inconclusive, Rab9 prom act 22%, FLuc modulator 6.7µM*, SMN2 splice up -2% and NPC1 promoter act 21%.
Screening COc1ccc(CNC(=O)c2cc3ccccc3oc2=O)cc1 returned ELG1 genotoxic 0%, Rab9 prom act -1%, FLuc modulator inconclusive and NPC1 promoter act -5%.

Assay outcomes from PubChem.
